# Test results taken from paper PMC7862700, “An all-to-all approach to the identification of sequence-specific readers for epigenetic DNA modifications on cytosine”.
# Key:
# Test in all cases: DAPPL (digital affinity profiling via proximity ligation, sequencing); 10 mM Tris-HCl pH 7.5, 50 mM NaCl, 1 mM DTT, 4% glycerol, room temperature, 30 min; GST-TFs on glutathione beads, 16-mer random dsDNA library, 0.1% formaldehyde crosslink after washing; high values mean tight binding
# [1] = target: T1, FLI1 (Homo sapiens, UniProt Q01543 1-452); conditions: protein: recombinant; tags: N-terminal GST; dsDNA, one strand shown
# T1 sequence: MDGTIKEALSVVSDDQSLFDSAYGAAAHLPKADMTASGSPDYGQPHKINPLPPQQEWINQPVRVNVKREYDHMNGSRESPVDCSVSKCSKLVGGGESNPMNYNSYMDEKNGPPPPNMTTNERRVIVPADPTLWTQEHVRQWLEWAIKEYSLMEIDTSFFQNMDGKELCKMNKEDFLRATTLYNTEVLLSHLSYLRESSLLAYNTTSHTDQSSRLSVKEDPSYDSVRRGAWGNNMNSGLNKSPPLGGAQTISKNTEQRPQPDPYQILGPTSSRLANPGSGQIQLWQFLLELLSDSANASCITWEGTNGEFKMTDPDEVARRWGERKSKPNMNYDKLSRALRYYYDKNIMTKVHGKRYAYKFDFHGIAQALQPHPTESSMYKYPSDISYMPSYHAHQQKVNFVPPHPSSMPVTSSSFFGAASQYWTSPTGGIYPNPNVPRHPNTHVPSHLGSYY
# Method in brief: (§1)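 A tag-only sample was pooled with DNA-barcoded human transcription factors that had been expressed in yeast as GST fusions and captured on glutathione beads. The pools were incubated for 30 min at room temperature with 200 nmole of a random double-stranded 16-mer DNA library in Tris/NaCl/DTT/glycerol buffer, then washed, crosslinked with 0.1% formaldehyde, proximity-ligated (BsaI/T4 ligase, 1 h, 37 °C), PCR-amplified and sequenced on an Illumina NextSeq500. Binding signal is each hexamer's read frequency for a factor divided by its frequency for the tag-only sample.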
# [2] = target: T2, ELK1 (Homo sapiens, UniProt P19419 1-428); conditions: protein: recombinant; tags: N-terminal GST; dsDNA, one strand shown
# T2 sequence: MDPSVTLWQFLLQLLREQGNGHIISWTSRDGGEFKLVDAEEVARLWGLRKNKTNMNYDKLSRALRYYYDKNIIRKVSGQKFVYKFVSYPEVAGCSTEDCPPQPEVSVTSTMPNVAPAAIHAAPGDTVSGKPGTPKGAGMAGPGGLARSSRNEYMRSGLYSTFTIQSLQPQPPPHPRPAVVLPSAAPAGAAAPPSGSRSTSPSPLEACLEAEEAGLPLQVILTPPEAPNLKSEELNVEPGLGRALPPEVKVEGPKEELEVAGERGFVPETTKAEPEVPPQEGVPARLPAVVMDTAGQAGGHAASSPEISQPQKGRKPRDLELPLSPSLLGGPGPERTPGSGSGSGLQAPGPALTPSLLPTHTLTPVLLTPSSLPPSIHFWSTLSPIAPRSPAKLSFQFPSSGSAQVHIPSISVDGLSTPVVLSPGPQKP
# Method in brief: as §1
# [3] = target: T3, GABPA (Homo sapiens, UniProt Q06546 1-454); conditions: protein: recombinant; tags: N-terminal GST; dsDNA, one strand shown
# T3 sequence: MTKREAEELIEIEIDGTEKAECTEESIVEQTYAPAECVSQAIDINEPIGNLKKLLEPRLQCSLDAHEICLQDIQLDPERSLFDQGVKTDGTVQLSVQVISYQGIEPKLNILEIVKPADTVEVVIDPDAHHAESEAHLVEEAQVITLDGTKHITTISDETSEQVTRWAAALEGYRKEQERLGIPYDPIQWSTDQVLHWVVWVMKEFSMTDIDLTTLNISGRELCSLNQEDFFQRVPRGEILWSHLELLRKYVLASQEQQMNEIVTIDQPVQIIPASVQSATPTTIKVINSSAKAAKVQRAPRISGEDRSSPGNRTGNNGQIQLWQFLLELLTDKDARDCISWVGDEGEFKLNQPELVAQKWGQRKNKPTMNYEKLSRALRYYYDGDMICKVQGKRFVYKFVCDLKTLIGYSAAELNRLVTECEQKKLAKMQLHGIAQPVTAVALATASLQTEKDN
# Method in brief: as §1
# [4] = target: T4, ERG (Homo sapiens, UniProt P11308 1-479); conditions: protein: recombinant; tags: N-terminal GST; dsDNA, one strand shown
# T4 sequence: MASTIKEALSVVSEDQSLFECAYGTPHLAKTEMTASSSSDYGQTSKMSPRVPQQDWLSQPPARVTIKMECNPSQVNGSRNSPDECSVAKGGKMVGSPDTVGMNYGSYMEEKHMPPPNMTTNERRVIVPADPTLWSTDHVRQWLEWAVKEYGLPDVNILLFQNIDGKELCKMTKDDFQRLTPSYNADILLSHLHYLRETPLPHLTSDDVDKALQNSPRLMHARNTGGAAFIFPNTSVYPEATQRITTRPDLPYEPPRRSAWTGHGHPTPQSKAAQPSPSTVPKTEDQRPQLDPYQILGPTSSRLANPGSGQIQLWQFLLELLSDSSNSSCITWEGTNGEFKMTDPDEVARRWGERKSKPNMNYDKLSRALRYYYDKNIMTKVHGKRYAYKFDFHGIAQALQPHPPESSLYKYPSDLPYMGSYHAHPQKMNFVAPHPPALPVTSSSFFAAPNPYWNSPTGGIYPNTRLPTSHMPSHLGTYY
# Method in brief: as §1
# [5] = target: ELF1 (Homo sapiens, UniProt P32519 1-619); conditions: protein: recombinant; tags: N-terminal GST; dsDNA, one strand shown
# Chain of ELF1 (P32519 whole entry): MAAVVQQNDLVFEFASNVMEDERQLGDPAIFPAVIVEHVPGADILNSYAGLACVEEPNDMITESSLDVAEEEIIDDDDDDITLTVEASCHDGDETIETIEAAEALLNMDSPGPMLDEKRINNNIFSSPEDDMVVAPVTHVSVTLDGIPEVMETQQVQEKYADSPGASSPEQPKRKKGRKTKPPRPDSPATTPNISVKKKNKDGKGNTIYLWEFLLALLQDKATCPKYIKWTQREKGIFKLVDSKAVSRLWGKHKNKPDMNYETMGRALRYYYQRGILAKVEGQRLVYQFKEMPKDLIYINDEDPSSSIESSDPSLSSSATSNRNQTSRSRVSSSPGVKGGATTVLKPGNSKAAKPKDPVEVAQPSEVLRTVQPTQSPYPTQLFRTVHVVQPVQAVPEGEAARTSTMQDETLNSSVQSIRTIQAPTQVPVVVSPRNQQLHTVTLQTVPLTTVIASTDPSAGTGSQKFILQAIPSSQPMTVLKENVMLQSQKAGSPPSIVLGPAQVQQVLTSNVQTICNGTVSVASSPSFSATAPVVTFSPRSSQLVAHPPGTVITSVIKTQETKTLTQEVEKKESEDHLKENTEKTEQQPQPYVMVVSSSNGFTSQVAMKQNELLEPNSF
# Method in brief: as §1
# [6] = target: T5, EHF (Homo sapiens, UniProt Q9NZC4 1-300); conditions: protein: recombinant; tags: N-terminal GST; dsDNA, one strand shown
# T5 sequence: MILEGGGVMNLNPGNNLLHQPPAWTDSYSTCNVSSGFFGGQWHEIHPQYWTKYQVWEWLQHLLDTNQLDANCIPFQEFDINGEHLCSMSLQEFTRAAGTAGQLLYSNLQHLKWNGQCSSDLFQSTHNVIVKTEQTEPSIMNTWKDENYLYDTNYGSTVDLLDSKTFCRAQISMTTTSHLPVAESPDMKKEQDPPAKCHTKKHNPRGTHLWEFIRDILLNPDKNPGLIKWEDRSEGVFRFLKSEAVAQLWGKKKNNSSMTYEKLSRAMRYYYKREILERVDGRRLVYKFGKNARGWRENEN
# Method in brief: as §1
# [7] = target: SPI1 (Homo sapiens, UniProt P17947 1-270); conditions: protein: recombinant; tags: N-terminal GST; dsDNA, one strand shown
# Method in brief: as §1
# [8] = target: SPIB (Homo sapiens, UniProt Q01892 1-262); conditions: protein: recombinant; tags: N-terminal GST; dsDNA, one strand shown
# Chain of SPIB (Q01892 whole entry): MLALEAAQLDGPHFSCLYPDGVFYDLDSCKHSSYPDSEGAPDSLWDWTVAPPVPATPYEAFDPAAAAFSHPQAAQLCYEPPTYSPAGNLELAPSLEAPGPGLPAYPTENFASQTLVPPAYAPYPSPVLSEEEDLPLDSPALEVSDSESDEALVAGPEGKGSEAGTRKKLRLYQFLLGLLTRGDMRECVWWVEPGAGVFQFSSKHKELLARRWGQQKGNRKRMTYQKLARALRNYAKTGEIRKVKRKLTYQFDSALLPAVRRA
# Method in brief: as §1
# [9] = target: T6, ELK3 (Homo sapiens, UniProt P41970 1-407); conditions: protein: recombinant; tags: N-terminal GST; dsDNA, one strand shown
# T6 sequence: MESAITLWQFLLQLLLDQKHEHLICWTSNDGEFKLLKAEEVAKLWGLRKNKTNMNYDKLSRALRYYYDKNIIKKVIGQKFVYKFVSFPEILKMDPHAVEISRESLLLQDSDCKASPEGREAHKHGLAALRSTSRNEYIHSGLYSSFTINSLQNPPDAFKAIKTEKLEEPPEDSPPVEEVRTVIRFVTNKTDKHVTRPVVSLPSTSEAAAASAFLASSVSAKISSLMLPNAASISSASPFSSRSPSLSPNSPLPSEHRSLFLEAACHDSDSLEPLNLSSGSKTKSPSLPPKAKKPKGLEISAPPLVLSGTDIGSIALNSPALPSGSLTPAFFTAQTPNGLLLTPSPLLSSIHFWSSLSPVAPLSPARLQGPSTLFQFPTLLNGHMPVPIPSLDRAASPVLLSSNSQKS
# Method in brief: as §1
# [10] = target: T7, FEV (Homo sapiens, UniProt Q99581 1-238); conditions: protein: recombinant; tags: N-terminal GST; dsDNA, one strand shown
# T7 sequence: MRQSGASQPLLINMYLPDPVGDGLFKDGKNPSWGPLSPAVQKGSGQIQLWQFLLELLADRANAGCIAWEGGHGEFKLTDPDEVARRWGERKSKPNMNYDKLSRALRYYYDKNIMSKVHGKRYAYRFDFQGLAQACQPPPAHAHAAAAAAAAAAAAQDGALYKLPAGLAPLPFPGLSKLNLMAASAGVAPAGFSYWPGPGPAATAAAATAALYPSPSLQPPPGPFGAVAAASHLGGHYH
# Method in brief: as §1
# [11] = target: ETV5 (Homo sapiens, UniProt P41161 1-510); conditions: protein: recombinant; tags: N-terminal GST; dsDNA, one strand shown
# Chain of ETV5 (P41161 whole entry): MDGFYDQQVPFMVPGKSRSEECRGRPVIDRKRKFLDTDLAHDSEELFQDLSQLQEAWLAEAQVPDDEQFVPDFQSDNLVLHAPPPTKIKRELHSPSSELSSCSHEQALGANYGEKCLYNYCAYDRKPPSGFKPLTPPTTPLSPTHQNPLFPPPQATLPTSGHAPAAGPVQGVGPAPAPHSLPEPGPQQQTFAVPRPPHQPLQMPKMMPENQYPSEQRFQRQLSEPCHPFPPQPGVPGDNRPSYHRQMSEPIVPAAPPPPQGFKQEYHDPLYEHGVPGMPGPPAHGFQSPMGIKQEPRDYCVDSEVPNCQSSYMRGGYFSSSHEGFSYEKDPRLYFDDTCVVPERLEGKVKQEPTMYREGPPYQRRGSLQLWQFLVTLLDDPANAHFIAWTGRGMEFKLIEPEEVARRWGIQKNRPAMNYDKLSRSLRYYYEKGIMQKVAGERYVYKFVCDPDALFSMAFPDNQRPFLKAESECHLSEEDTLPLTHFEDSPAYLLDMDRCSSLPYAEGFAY
# Method in brief: as §1
# [12] = target: HSF1 (Homo sapiens, UniProt Q00613 1-529); conditions: protein: recombinant; tags: N-terminal GST; chain copies: 3; dsDNA, one strand shown
# Chain of HSF1 (Q00613 whole entry): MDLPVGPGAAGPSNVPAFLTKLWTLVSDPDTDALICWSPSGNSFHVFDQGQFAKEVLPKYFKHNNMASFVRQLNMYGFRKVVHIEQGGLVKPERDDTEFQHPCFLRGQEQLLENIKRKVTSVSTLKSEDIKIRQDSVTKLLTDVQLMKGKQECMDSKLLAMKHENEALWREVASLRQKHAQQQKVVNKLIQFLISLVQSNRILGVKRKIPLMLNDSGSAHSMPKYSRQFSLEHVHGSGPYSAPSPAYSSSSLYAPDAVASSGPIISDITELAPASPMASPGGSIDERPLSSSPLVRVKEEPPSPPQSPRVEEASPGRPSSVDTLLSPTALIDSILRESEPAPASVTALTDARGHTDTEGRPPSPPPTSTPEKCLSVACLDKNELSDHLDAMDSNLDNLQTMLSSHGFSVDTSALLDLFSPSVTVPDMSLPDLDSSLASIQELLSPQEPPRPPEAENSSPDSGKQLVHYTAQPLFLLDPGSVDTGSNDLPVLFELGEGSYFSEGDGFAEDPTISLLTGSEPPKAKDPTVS
# Method in brief: as §1
# [13] = target: T8, SPIC (Homo sapiens, UniProt Q8N5J4 1-248); conditions: protein: recombinant; tags: N-terminal GST; dsDNA, one strand shown
# T8 sequence: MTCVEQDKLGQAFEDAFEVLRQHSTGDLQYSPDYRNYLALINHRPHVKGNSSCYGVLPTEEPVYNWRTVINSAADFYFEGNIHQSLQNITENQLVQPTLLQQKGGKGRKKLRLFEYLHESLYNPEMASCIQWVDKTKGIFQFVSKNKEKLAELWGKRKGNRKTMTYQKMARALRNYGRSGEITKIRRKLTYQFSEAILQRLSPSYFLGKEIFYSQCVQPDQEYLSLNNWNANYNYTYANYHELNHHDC
# Method in brief: as §1
# [14] = target: ELF4 (Homo sapiens, UniProt Q99607 1-663); conditions: protein: recombinant; tags: N-terminal GST; dsDNA, one strand shown
# Chain of ELF4 (Q99607 whole entry): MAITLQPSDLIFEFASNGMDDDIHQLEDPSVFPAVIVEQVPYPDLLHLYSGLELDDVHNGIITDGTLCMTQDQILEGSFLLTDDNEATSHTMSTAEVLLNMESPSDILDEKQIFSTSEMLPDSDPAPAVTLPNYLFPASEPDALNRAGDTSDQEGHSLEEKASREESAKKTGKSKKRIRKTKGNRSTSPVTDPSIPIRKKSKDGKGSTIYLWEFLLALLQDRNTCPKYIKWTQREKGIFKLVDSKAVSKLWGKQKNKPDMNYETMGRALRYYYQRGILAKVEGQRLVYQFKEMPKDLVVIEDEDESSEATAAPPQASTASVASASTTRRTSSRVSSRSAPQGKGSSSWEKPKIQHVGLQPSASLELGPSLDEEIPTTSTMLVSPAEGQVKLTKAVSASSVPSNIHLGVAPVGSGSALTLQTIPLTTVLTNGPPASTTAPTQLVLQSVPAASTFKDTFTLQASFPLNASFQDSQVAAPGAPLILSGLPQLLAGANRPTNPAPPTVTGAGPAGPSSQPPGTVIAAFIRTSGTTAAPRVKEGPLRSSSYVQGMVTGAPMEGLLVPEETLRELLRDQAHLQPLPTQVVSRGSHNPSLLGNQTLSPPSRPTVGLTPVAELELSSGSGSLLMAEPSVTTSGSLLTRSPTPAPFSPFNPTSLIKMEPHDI
# Method in brief: as §1
# [15] = target: T9, ELK4 (Homo sapiens, UniProt P28324-2 1-405); conditions: protein: recombinant; tags: N-terminal GST; dsDNA, one strand shown
# T9 sequence: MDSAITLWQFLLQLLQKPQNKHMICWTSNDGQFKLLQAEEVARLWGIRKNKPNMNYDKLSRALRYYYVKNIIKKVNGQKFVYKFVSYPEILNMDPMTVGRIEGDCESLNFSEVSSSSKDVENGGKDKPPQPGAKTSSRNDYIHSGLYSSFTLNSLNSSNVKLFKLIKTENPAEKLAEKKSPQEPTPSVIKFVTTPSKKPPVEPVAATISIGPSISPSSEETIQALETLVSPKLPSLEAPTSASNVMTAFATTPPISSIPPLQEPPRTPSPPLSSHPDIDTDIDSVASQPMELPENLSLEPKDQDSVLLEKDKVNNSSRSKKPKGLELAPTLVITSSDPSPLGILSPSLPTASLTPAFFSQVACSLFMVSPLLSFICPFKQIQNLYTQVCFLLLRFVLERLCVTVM
# Method in brief: as §1
# [16] = target: T10, ETV2 (Homo sapiens, UniProt O00321 1-342); conditions: protein: recombinant; tags: N-terminal GST; dsDNA, one strand shown
# T10 sequence: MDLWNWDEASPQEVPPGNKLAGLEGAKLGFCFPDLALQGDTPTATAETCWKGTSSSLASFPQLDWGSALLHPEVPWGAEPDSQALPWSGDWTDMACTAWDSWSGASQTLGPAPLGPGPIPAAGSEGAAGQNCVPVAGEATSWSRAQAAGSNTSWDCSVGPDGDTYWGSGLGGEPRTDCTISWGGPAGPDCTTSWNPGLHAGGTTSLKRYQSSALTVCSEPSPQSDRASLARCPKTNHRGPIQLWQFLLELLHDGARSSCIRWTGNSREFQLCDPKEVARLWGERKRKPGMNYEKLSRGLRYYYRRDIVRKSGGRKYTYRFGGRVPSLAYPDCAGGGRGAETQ
# Method in brief: as §1
# [17] = target: T11, ELF3 (Homo sapiens, UniProt P78545 1-371); conditions: protein: recombinant; tags: N-terminal GST; dsDNA, one strand shown
# T11 sequence: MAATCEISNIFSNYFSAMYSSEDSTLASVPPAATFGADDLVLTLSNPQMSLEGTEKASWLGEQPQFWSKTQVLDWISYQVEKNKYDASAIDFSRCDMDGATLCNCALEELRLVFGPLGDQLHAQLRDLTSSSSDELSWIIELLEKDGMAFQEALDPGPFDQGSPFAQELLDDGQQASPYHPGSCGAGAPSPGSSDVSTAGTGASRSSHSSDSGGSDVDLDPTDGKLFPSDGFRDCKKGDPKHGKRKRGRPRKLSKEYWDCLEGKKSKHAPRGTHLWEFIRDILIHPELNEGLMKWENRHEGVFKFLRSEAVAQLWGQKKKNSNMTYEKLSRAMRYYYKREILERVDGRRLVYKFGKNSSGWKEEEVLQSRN
# Method in brief: as §1
# [18] = target: CRX (Homo sapiens, UniProt O43186 1-299); conditions: protein: recombinant; tags: N-terminal GST; dsDNA, one strand shown
# Chain of CRX (O43186 whole entry): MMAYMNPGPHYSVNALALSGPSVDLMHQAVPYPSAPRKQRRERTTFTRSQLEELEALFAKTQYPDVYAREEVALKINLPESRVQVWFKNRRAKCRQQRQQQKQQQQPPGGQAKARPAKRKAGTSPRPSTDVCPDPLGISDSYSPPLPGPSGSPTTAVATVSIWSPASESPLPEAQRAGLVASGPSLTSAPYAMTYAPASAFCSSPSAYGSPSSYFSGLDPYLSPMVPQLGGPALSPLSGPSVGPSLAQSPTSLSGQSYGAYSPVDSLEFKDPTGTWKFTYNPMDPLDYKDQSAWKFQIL
# Method in brief: as §1
# [19] = target: ETV1 (Homo sapiens, UniProt P50549 1-477); conditions: protein: recombinant; tags: N-terminal GST; dsDNA, one strand shown
# Chain of ETV1 (P50549 whole entry): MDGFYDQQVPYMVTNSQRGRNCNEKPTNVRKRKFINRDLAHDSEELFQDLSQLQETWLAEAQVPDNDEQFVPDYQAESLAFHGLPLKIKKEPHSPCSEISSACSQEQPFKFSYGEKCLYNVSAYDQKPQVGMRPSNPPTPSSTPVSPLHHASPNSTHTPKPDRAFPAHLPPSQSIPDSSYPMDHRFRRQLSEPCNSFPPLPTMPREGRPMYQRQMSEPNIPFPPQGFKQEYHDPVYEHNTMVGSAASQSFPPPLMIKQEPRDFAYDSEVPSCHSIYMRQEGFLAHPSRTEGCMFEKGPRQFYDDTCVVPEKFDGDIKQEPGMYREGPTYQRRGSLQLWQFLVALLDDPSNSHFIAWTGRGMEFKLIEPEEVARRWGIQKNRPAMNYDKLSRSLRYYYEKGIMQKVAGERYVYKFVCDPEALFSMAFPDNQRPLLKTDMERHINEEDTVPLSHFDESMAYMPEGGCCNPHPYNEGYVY
# Method in brief: as §1
sequence,measurement,setting,value
AAACCA,binding signal,[1],"1.13 fold enrichment (6-mer frequency, TF over GST control)"
same,binding signal,[2],"1.11 fold enrichment (6-mer frequency, TF over GST control)"
same,binding signal,[3],"1.14 fold enrichment (6-mer frequency, TF over GST control)"
same,binding signal,[4],"1.19 fold enrichment (6-mer frequency, TF over GST control)"
same,binding signal,[5],"1.18 fold enrichment (6-mer frequency, TF over GST control)"
same,binding signal,[6],"1.17 fold enrichment (6-mer frequency, TF over GST control)"
same,binding signal,[7],"1.07 fold enrichment (6-mer frequency, TF over GST control)"
same,binding signal,[8],"1.16 fold enrichment (6-mer frequency, TF over GST control)"
same,binding signal,[9],"1.18 fold enrichment (6-mer frequency, TF over GST control)"
same,binding signal,[10],"1.22 fold enrichment (6-mer frequency, TF over GST control)"
same,binding signal,[11],"1.15 fold enrichment (6-mer frequency, TF over GST control)"
same,binding signal,[12],"1.09 fold enrichment (6-mer frequency, TF over GST control)"
same,binding signal,[13],"1.16 fold enrichment (6-mer frequency, TF over GST control)"
same,binding signal,[14],"1.2 fold enrichment (6-mer frequency, TF over GST control)"
same,binding signal,[15],"1.26 fold enrichment (6-mer frequency, TF over GST control)"
same,binding signal,[16],"1.14 fold enrichment (6-mer frequency, TF over GST control)"
same,binding signal,[17],"1.17 fold enrichment (6-mer frequency, TF over GST control)"
same,binding signal,[18],"1.14 fold enrichment (6-mer frequency, TF over GST control)"
same,binding signal,[19],"1.09 fold enrichment (6-mer frequency, TF over GST control)"
